We go through nine molecules from PubChem BioAssay (NCATS).

Values joined by “and” are separate entries in the source; they are usually repeats but may differ in a detail not shown here. Equal entries are not always repeated. Records with an inconclusive call do not appear. Active and inactive are the calls of the source. Unless noted, calls come from the whole dose curve; as a rule, active = well fitted curve in the direction sought with a large enough effect; inconclusive = small, poorly fitted or top-dose-only effect, or another doubt; inactive = no such curve, though single readings can be large; an effect the other way counts as inactive or inconclusive.

For experiment [1], the target named is ATP-dependent 6-phosphofructokinase (Trypanosoma brucei brucei) (UniProt O15648). Description: qHTS Assay to Find Inhibitors of T. brucei phosphofructokinase: hit validation (AID 492961).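 Note: luminescence reports ADP formed as PFK phosphorylates fructose-6-phosphate with ATP; series mostly up to about 51 µM; % is set by controls: 0 for no effect and ±100 for the full control effect.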 A digest of the protocol:
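ADP-Glo luminescence read-out of ADP formed by 1.25 nM PFK from 0.1 mM ATP and 0.5 mM F6P (TEA pH 8.0, 45 min, RT). Compounds titrated; activity normalized to no-enzyme and full-enzyme controls.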
(In general: Quantitative high-throughput screening tests each substance at several concentrations.)

Experiment [2] can be described thus: Validation screen for small molecules that induce genotoxicity in human embryonic kidney (HEK293T) cells expressing luciferase-tagged ELG1 (AID 493106). Note: potency is the fitted concentration of half-maximal effect. Summed up: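 Cells were dispensed at 2,000 per well, then 23 nL compound or DMSO was pinned in. After 16 hr at 37 °C and 5% CO2, ONE-Glo reagent was added. Luciferase activity was measured following 30 min at room temperature.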

Experiment [3] concerns the target ATPase family AAA domain-containing protein 5 (Homo sapiens) (UniProt Q96QE3). As to the kind of experiment: Validation screen for small molecules that inhibit ELG1-dependent DNA repair in human embryonic kidney (HEK293T) cells expressing luciferase-tagged ELG1 (AID 493107). Note: nearly all actives have a fitted effect of over 70% in size. Note: potency is the fitted concentration of half-maximal effect. Summed up: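 Cells are dispensed in 1536-well format, then 5-fluorouridine and compound are pinned in. After a 16 hr incubation at 37 °C and 5% CO2, ONE-Glo is added and luciferase measured on a CCD imager.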

Experiment [4] in a line: Nrf2 qHTS screen for inhibitors: Validation (AID 493153; active = well fitted inhibition curve with a large enough effect in the main read-out, with a control signal flat, not every such curve was filed as active). To be noted: Potency: luciferase luminescence; viability change: measured here: cytotoxicity max response. Summed up: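 A549 ARE_Fluc, 5% FBS OPTI-MEM; cpd titration, 18-24 h, 37°C/5% CO2. Read 1: CellTiter-Fluor (Ex 405/Em 525), cytotox. Read 2: luciferase lum, Nrf2 activity.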
Experiment [5] can be described thus: qHTS for Inhibitors of Cell Surface uPA Generation: Validation Assay (AID 493164).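 Note: RAW 264.7 macrophage cells exposed to compound for 18 h; 0% is about no effect.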 A digest of the protocol:
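ATP-Lite luminescence read-out: ATP remains high when uPA activity-dependent LF translocation into the cytoplasm is blocked. RAW 264.7 cells, 18 h compound exposure at 37 C; 7-point titration, 2.45 nM to 38.3 uM final.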

Experiment [6] addresses Galactokinase (Homo sapiens) (UniProt P51570). As to the kind of experiment: qHTS Validation Assay for Inhibitors of Human Galactokinase (GALK) (AID 493189). Note: 0% is about no effect. A digest of the protocol: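 GALK (5 nM) with 35 uM ATP and 100 uM galactose in HEPES pH 8.0 with MgCl2, NaCl, DTT and BSA. Reaction ran 1 h at room temperature. Residual ATP read by Kinase-Glo Plus luminescence.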
A short description of experiment [7]: Validation screen for small molecules that induce DNA re-replication in SW480 colon adenocarcinoma cells (AID 504364). Note: 0% is about no effect. A digest of the protocol: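 Image-based qHTS: compounds were incubated with SW480 cells for 48 hr, nuclei stained with Hoechst, and per-nucleus fluorescence intensity scanned to flag cells with excess DNA content.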
Experiment [8] addresses Peptidyl-prolyl cis-trans isomerase NIMA-interacting 1 (Homo sapiens) (UniProt Q13526). Description: qHTS Validation Assay to Find Inhibitors of Pin1 (AID 504536; active = well fitted inhibition curve with a large enough effect in the polarisation, with a control signal flat, not every such curve was filed as active; the % refers to the polarisation;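 note: 0% = full Pin1 enzyme wells and -100% = no-enzyme wells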). A digest of the protocol:
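Fluorescence polarization competition: compounds (titration) displace HiFluor-488-labeled Pin1-1b peptide from Pin1 (0.3 uM final) in pH 7.5 HEPES buffer with DTT, 10 min at room temperature; %Activity normalized to no-enzyme wells, curves fitted.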

For experiment [9], the target named is Phosphoglycerate kinase, glycosomal (Trypanosoma brucei brucei) (UniProt P07378). As to the kind of experiment: qHTS Validation Assay to Find Inhibitors of Phosphoglycerate Kinase (AID 504547).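 Note: control wells lack PGK and mark full inhibition.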 A digest of the protocol:
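Luminescence end-point (Kinase-Glo Plus, 10 min) after a 60 min room-temperature coupled reaction. GAPDH at 100nM final supplies 1,3-BPG to PGK. Buffer: 100mM TEA pH 7.6, 5mM MgCl2, 0.01% Tween-20. Wells lacking PGK served as controls.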

For experiment [10], the target named is phosphoglycerate mutase (Leishmania major) (UniProt Q4Q090). As to the kind of experiment: qHTS Validation Assay to Find Inhibitors of Phosphoglycerate Mutase (AID 504548). Note: series mostly up to about 58 µM; % is set by controls: 0 for no effect and ±100 for the full control effect. Summed up:
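Lm PGAM 1.25nM final; 100 mM TEA pH 7.6, 5 mM MgCl2, 0.01% Tween-20; 45 min RT; Kinase-GloPlus, 10 min; end-point luminescence. Enzyme-free wells as negative controls.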

Experiment [11] concerns the target Ubiquitin carboxyl-terminal hydrolase 1 (Homo sapiens) (UniProt O94782). Description: Inhibitors of USP1/UAF1: Pilot qHTS (AID 504865). Note: nearly all actives have a fitted effect of over 35% in size. Note: potency is the fitted concentration of half-maximal effect. Summed up: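 USP1/UAF1 complex at 1 nM preincubated 15 min at room temperature with compound, then Ub-Rho substrate added at 150 nM final. Fluorescence (480/540 nm) read kinetically in 50 mM HEPES pH 7.8, 0.5 mM EDTA, 1 mM TCEP, 0.1 mg/ml BSA, 0.01% Tween-20.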

Experiment [12] deals with Thyrotropin-releasing hormone receptor (Homo sapiens) (UniProt P34981). As to the kind of experiment: qHTS for Small Molecule Agonists and Allosteric Enhancers of Human TRH Receptor: Validation Screen for Agonists (AID 493127;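 active = calcium activation more than 3 SD above the typical response in the agonist read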;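 note: intracellular calcium rise by fluo-8 fluorescence before TRH EC20 addition; 0% is about no effect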). Particulars: TRH receptor agonist cell assay; at 2 µM; stronger effect = higher value. A digest of the protocol:
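Compounds are added by online pintool to dye-loaded TRHR cells while fluorescence is recorded every second. A rise in calcium signal during the agonist read marks activation; a later 10 nM TRH addition (EC20) serves the separate enhancer mode.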

Experiment [13] can be described thus: qHTS for Inhibitors of ATXN expression: Validation of Cytotoxic Assay (AID 588349). Note: % is set by controls: 0 for no effect and ±100 for the full control effect. A digest of the protocol:
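Titrated compounds are added to cultured HEK293 cells, which are then held at 37 degrees C for 72 hr; loss of intracellular ATP, measured with CellTiter Glo, indicates toxicity.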

The nature of experiment [14]: qHTS for Inhibitors of ATXN expression: Validation (AID 588378). Note: series mostly up to about 57 µM; % is set by controls: 0 for no effect and ±100 for the full control effect; nearly all actives have a fitted effect of over 75% in size. A digest of the protocol: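 HEK293 cells carrying ATXN2-firefly luciferase reporter, treated with compound 24 h at 37 °C. Viability read first by CellTiter-Fluor (405/525 nm), then reporter expression by Bright-Glo luminescence; controls were a known ATXN2 expression inhibitor and a luciferase inhibitor.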

In experiment [15] the target is DNA dC->dU-editing enzyme APOBEC-3G (Homo sapiens) (UniProt Q9HC16). Description: qHTS for inhibitors of Vif-A3G interactions: Validation (AID 588379). Note: 0% is about no effect. Summed up:
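Yellow fluorescence (Ex 488, Em 500-530) of Vif-coexpressing HeLa A3G-eYFP cells, scanned by Acumen cytometer, reports blocked A3G degradation. Cells plated at 700/well overnight at 37 deg C before compound addition, then a further overnight compound incubation at 37 deg C.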

Sequence of Phosphoglycerate kinase, glycosomal (Trypanosoma brucei brucei) (P07378 whole entry, looked up): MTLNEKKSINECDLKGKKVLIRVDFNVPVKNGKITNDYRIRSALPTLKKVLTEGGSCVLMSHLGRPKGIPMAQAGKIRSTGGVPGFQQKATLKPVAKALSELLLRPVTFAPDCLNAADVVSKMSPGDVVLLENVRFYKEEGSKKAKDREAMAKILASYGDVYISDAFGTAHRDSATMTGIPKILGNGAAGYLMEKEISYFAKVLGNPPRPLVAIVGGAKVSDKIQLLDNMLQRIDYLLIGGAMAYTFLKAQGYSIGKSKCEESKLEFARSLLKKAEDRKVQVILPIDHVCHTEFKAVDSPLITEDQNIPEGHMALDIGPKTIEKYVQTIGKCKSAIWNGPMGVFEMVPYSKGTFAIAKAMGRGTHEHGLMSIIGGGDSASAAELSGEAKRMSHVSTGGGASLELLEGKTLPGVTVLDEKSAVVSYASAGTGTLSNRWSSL
Sequence of ATP-dependent 6-phosphofructokinase (Trypanosoma brucei brucei) (O15648 whole entry, looked up): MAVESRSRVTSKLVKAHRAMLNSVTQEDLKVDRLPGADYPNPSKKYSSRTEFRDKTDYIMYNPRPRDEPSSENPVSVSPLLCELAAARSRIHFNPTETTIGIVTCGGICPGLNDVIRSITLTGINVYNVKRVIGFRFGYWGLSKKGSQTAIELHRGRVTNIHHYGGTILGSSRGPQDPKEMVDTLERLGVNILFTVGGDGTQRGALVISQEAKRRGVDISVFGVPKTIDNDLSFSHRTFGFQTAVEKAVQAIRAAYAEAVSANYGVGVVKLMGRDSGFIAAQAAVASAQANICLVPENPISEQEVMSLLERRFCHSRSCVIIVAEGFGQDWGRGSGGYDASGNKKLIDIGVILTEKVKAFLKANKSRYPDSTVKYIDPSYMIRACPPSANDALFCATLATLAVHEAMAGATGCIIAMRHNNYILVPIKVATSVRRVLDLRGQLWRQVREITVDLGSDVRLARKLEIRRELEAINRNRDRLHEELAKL
Sequence of ATPase family AAA domain-containing protein 5 (Homo sapiens) (Q96QE3 whole entry, looked up, the tested form may be a part): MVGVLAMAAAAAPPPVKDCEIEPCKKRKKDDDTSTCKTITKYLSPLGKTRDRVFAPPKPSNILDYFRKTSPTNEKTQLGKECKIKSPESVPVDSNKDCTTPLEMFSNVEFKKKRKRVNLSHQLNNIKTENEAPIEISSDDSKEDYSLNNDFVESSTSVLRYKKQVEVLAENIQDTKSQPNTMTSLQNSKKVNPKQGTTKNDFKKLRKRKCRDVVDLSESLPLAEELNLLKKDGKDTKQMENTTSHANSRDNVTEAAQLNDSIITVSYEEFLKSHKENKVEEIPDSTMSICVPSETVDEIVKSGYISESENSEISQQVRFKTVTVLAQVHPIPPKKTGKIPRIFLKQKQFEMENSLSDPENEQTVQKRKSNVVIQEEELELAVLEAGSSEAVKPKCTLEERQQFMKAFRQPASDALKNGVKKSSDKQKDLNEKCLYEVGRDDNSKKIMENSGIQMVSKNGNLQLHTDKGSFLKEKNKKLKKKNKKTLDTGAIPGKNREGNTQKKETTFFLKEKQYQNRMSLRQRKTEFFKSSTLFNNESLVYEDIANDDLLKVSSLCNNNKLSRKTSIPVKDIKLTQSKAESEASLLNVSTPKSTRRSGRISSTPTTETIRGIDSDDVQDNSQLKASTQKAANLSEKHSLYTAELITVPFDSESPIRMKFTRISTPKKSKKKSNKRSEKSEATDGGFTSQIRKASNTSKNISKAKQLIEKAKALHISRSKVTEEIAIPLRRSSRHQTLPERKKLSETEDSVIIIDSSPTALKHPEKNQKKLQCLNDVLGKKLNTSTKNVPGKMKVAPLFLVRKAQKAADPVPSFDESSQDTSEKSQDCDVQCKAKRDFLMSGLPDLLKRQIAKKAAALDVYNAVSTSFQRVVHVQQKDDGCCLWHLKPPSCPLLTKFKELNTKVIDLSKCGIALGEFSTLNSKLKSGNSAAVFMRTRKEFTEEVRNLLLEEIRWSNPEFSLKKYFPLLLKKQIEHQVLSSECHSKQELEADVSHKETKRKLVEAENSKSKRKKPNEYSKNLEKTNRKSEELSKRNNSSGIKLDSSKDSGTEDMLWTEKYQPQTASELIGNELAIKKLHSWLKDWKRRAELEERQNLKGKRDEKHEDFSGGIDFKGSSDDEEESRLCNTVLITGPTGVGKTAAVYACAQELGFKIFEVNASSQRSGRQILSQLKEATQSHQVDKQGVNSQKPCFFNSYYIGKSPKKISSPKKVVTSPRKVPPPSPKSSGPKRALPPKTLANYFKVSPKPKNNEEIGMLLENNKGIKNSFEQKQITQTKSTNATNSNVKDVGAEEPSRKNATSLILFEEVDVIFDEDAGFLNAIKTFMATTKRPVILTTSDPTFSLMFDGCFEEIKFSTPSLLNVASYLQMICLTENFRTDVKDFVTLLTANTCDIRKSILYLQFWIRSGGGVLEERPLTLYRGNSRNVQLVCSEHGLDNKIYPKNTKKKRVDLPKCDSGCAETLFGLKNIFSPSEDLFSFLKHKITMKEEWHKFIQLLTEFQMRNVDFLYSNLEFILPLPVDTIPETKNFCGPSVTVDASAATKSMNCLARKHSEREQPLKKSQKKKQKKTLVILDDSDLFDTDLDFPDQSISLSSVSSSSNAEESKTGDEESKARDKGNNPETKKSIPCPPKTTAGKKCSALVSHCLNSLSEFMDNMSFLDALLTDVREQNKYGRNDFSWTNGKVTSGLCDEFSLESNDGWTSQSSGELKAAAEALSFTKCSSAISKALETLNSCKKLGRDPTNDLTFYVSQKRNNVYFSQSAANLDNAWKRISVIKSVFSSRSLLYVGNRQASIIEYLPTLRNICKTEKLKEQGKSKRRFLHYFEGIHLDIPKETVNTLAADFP
Sequence of Galactokinase (Homo sapiens) (P51570 whole entry, looked up): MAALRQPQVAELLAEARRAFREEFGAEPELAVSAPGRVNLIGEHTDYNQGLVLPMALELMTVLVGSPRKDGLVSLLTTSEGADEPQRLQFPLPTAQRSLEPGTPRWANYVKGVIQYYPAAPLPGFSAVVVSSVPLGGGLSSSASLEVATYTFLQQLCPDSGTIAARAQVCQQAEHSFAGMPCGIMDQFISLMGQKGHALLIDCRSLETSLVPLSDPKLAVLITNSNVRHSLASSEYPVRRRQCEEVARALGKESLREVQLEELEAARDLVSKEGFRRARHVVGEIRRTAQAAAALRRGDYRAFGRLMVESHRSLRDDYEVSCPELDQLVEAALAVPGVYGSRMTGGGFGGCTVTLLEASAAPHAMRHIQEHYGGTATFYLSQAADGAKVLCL
Sequence of Ubiquitin carboxyl-terminal hydrolase 1 (Homo sapiens) (O94782 whole entry, looked up): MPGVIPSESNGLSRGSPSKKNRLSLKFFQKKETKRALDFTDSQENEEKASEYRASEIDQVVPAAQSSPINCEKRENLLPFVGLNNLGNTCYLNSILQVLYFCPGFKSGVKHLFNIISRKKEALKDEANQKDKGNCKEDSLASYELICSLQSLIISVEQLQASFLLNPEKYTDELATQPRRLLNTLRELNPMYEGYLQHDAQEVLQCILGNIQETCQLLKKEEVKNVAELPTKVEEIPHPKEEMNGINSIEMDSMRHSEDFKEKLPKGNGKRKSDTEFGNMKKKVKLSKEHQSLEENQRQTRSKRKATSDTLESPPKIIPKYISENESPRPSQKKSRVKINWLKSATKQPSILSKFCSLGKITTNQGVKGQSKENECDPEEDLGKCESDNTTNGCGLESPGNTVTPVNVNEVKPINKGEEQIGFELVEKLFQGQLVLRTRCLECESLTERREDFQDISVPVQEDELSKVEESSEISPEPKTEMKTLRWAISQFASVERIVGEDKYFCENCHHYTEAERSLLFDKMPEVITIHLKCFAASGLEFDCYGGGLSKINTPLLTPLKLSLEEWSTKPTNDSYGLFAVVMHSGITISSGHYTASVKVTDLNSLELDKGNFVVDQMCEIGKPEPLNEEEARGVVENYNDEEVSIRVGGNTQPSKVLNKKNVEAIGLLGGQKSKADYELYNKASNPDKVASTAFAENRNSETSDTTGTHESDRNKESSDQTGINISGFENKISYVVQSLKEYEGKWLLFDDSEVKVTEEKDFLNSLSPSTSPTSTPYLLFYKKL
Sequence of Peptidyl-prolyl cis-trans isomerase NIMA-interacting 1 (Homo sapiens) (Q13526 whole entry, looked up): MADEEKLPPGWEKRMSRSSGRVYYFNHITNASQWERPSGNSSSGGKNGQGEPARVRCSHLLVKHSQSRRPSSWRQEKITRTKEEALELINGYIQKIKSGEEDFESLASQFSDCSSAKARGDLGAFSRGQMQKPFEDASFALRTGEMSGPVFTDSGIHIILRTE
Sequence of phosphoglycerate mutase (Leishmania major) (Q4Q090 1-553): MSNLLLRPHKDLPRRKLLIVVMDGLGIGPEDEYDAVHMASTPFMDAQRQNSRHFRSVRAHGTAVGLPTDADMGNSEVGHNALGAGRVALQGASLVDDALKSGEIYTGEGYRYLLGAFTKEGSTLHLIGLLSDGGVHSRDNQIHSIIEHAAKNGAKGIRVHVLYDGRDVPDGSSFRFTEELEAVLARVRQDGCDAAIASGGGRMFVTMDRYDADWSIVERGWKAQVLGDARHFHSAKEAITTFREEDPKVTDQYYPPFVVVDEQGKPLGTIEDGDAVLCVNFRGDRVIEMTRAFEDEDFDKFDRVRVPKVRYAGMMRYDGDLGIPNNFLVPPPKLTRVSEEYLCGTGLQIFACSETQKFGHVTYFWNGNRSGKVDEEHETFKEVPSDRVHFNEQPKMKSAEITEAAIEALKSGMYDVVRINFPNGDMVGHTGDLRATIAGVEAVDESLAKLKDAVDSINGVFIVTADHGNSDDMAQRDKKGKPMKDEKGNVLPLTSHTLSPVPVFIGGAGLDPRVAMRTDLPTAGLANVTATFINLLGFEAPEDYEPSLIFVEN
Sequence of DNA dC->dU-editing enzyme APOBEC-3G (Homo sapiens) (Q9HC16 whole entry, looked up): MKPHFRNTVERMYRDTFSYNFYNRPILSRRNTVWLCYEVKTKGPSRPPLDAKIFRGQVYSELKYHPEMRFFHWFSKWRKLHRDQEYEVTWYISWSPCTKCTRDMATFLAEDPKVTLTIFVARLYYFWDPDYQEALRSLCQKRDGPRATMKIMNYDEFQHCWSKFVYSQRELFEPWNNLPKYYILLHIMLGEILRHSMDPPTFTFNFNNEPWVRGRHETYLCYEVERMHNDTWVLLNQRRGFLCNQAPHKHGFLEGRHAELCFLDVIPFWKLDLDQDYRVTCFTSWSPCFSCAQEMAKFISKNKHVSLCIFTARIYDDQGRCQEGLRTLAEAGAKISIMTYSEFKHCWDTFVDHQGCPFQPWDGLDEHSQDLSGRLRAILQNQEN

For `NC(N)=N/N=C/c1c(Cl)cccc1Cl`, the outcome in experiment [1], in experiment [5], in [6], in experiment [7], in experiment [8] and in experiment [9] was inactive. Also, in experiment [10], the molecule was classed as inactive. The Potency entry in [2], in experiment [3], in experiment [4] and in experiment [11] was “inactive” each time. The viability change in experiment [4] was determined as 6.68%.

Regarding `CCN1CCC[C@H]1CNC(=O)c1c(O)c(Cl)cc(Cl)c1OC`, the result in experiment [1], in [5], in experiment [6], in experiment [7], in experiment [8] and in [9] was inactive. Further, the result in experiment [10] and in [15] was inactive. The Potency result in experiment [2], in [3], in experiment [4], in experiment [11], in experiment [13] and in experiment [14] was “inactive” throughout. Also, the activation in [12] is 0.938% (inactive). Further, the viability change in [4] was -0.523%.

Take `Cc1nnc(SCC2=C(C(=O)O)N3C(=O)[C@@H](NC(=O)Cn4cnnn4)[C@H]3SC2)s1`: the call in [1], in experiment [6], in [7], in [8], in [9] and in experiment [10] was inactive. Moreover, the Potency result in experiment [2], in experiment [3], in [4], in experiment [11] and in [13] was “inactive” each time. Besides, the activation in experiment [12] is 1.12% (inactive). Further, the viability change in experiment [4] is -1.79%.

With `NC(=O)c1ncn([C@@H]2O[C@H](CO)[C@@H](O)[C@H]2O)c1O`, the molecule was classed as inactive in experiment [1], in experiment [5], in [6], in experiment [7], in experiment [9] and in experiment [10]. For the same molecule, the Potency result in experiment [2], in experiment [3], in experiment [4], in experiment [11], in [13] and in [14] was “inactive” throughout. Further, the viability change in [4] is 2.79%.

With `C[N+](C)(C)CCOC(=O)CCC(=O)OCC[N+](C)(C)C`, the molecule was classed as inactive in experiment [1], in experiment [5], in experiment [6], in experiment [7], in [8] and in [9]. Further, the result in experiment [10] was inactive. Moreover, the Potency entry in experiment [2], in [3], in [4], in experiment [11] and in [13] was “inactive” in each case. Also, in [12], the activation is 0.188% (inactive). For the same molecule, in experiment [4], the viability change was determined as 0.0745%.

Regarding `CC(=O)Oc1cc(C(C)C)c(OCCN(C)C)cc1C`, the call in experiment [1], in experiment [6], in experiment [7], in [8] and in experiment [10] was inactive. Also, the Potency result in experiment [2], in experiment [3], in experiment [4], in experiment [11], in experiment [13] and in experiment [14] was “inactive” in each case. Besides, in experiment [12], the activation was 1.31% (inactive). In experiment [4], the viability change was -6.98%.

Regarding `CC(=O)[C@]1(O)Cc2c(O)c3c(c(O)c2[C@@H](O[C@H]2C[C@H](N)[C@H](O)[C@H](C)O2)C1)C(=O)c1ccccc1C3=O`, the call in experiment [1], in experiment [6], in experiment [9] and in experiment [10] was inactive. Moreover, the Potency was 0.58 µM (active) in experiment [2]; 5.8 µM (active) in [3]; 50.1 µM (active) and 39.8 µM (active) in [11]. The activation in [12] was 17.9% (inactive). In addition, the Potency entry in [4] is “inactive”. Moreover, the viability change in [4] is -47.3%.

On to `Cc1ccc(/C(=C\CN2CCCC2)c2ccccn2)cc1`, for which the result in experiment [1], in [5], in [6], in experiment [7], in experiment [8] and in [10] was inactive. For the same molecule, the Potency entry in [2], in experiment [3], in experiment [4], in [11], in experiment [13] and in experiment [14] was “inactive” each time. For the same molecule, in experiment [4], the viability change amounted to 2.7%.

Turning to `CCNC(=O)N1CCN(CCCC(c2ccc(F)cc2)c2ccc(F)cc2)CC1`, the molecule was classed as inactive in [1], in [6], in [7], in experiment [8] and in [10]. Also, the Potency entry in experiment [2], in experiment [3], in experiment [4] and in experiment [11] was “inactive” in each case. Besides, the activation in [12] is 6.5% (inactive). Further, the viability change in [4] is -3.28%.
